Compounds with a hit are over-represented: about 3.8% of the library has one in this group of screens.
GLS inhibitor: qHTS for Inhibitors of Glutaminase (GLS); Glutaminase kidney isoform, mitochondrial (Homo sapiens), O94925; GLS enzymatic activity, qHTS titration; Potency, µM (top dose mostly 45.5 µM), for the others: at the highest dose activity change, negative = inhibition, hits mostly inhibitors; 410,000 tested, 0.21% active
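hKGA in 45 mM KH2PO4 (pH 8.2), 0.02% Tween-20 with compound, then 1mM L-Glutamine (stock as added) plus glutamate oxidase/HRP/Amplex red coupling mix. Fluorescence read initially and after 30 min at RT; signal change reflects glutamate formation.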
VDR inhibitor: Inhibitors of the vitamin D receptor (VDR): qHTS. Vitamin D3 receptor (Homo sapiens), P11473. VDR-SRC2-3 peptide fluorescence polarization, 2 h. Potency, µM, for the others: max response, negative = inhibition, usual class: inhibitors. 400,000 tested, 0.93% active. AID 504847, 2011
Target sequence (P11473 whole entry, looked up): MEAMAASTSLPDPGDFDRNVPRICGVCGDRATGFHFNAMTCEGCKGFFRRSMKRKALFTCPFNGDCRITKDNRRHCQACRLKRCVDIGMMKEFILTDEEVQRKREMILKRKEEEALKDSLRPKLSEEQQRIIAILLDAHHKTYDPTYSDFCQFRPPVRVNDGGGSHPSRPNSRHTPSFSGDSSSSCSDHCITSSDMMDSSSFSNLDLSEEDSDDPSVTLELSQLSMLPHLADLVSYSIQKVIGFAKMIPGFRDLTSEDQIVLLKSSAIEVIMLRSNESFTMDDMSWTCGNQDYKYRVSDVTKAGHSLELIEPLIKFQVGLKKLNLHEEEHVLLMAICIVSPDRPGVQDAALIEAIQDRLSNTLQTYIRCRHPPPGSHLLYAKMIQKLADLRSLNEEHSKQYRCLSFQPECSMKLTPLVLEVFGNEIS
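FP read-out; VDR + SRC2-3 coactivator peptide; 23 nl compound by pintool; 2 h RT incubation; reagents held at 4 deg C, protected from light.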
TrxR1 substrate: qHTS Assay for Substrates of Mammalian Selenoprotein Thioredoxin Reductase 1 (TrxR1): qHTS | AID 588456, 2011 | Thioredoxin reductase 1, cytoplasmic (Rattus norvegicus), O89049 | 390,000 tested, 0.01% active | purified TrxR1 substrate turnover, NADPH consumption readout | Potency, µM (highest dose often 114 µM), for inactives: at the highest dose activity change, negative = substrate turnover; further: nearly all actives have a fitted effect of over 50% in size
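Rat TrxR1, dispensed at 90 nM, was prereduced with 400 uM NADPH (final) for 5 min at ~22 deg C, then incubated with compound 15 min before 400 uM selenite. A first-read NADPH fluorescence drop versus no-compound background flagged substrates.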
Sfp PPTase inh: qHTS Assay for Inhibitors of Bacillus subtilis Sfp phosphopantetheinyl transferase (PPTase) | 310,000 tested, 3.5% active | Biochemical Sfp PPTase activity, qHTS | Potency, µM, without a hit: largest response in the series, negative = inhibition, actives largely listed as inhibitors | AID 1490, 2009;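 further: the enzyme is Sfp with the accession as filed and its product quenches rhodamine fluorescence; 0% = enzyme reaction without inhibitor and -100% = no enzyme wells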
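With Hepes-Na pH 7.6 buffer containing 10 mM MgCl2, Sfp (15 nM) modified BHQ-2-YbbR (12.5 uM) using rhodamine-CoA (5 uM). Two reads 30 minutes apart at 525/598 nm yielded each well's rate.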
TrxR1 inh: qHTS Assay for Inhibitors of Mammalian Selenoprotein Thioredoxin Reductase 1 (TrxR1): qHTS; Thioredoxin reductase 1, cytoplasmic (Rattus norvegicus), O89049; recombinant rTrxR1, NADPH fluorescence consumption, selenite substrate; Potency, µM (highest dose often 114 µM), for inactives: at the highest dose activity change, negative = inhibition, hits mostly inhibitors; 390,000 tested, 1% active; further: nearly all actives have a fitted effect of over 65% in size
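Rat TrxR1 (90 nM in the dispensed reagent) was pre-reduced with 400 uM NADPH for 5 min at room temperature, then incubated with compound for 15 min. After 400 uM selenite was added, NADPH fluorescence (Ex 340/Em 450 nm) was followed for 8 min.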
GCN5L2 inh: qHTS Assay for Inhibitors of GCN5L2. GCN5L2 HAT assay, ThioGlo1 CoA-SH fluorescence. Potency, µM (series often up to 58.9 µM), inactives show top-dose activity change, negative = inhibition, most hits filed as inhibitors. Histone acetyltransferase KAT2A (Homo sapiens), Q92830. 390,000 tested, 0.21% active. AID 504327, 2011
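Titration-based screen in which CoA formation is detected via maleimide probe ThioGlo1 (50uM) turning fluorescent on thiol reaction; substrates H3(1-25) 75uM and acetyl-CoA 70uM, GCN5L2 20nM, 20 min incubation at room temperature.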
* hit, by the source's call; ! = a repeat was not active; [ ] = another dose, or the depositor's remark. The call rests on the fitted dose curve; in most records, active means well fitted curve in the direction sought with a large enough effect; inconclusive means small, poorly fitted or top-dose-only effect, or another doubt; inactive means no such curve, though single readings can be large; an effect the other way counts as inactive or inconclusive. Unless noted, on the % scale 0 is the no-effect control and ±100 the full control effect; potency means the concentration at half of the fitted maximal effect.

Screening O=S(=O)(NNc1nccc(C(F)(F)F)n1)c1cccc(Cl)c1Cl returned GLS inhibitor 10%, VDR inhibitor 5%, TrxR1 substrate 0%, Sfp PPTase inh 35µM*, TrxR1 inh 19% and GCN5L2 inh 1%.
O=C1CN(S(=O)(=O)c2cc(Br)ccc2Br)CCN1 was read as GLS inhibitor 0%, VDR inhibitor 17%, TrxR1 substrate 1%, TrxR1 inh 13% and GCN5L2 inh 0%.
For N#Cc1cc(NCC2CCCO2)c([N+](=O)[O-])cc1C#N (stereo not drawn) the results were GLS inhibitor 9%, VDR inhibitor 5%, TrxR1 substrate -13%, Sfp PPTase inh 12%, TrxR1 inh -13% and GCN5L2 inh -4%.
Screening CCCCN(CCCNC(=O)CN1N=C(c2ccccc2)CCC1=O)c1ccccc1 returned GLS inhibitor 26%, VDR inhibitor 3%, TrxR1 substrate 0%[57.1 µM], TrxR1 inh 8%[57.1 µM] and GCN5L2 inh -3%.
For CCN(CC)CCN(C(=O)c1cc2c(ccc3ccccc32)oc1=O)c1nc2cc3c(cc2s1)OCCO3 the results were GLS inhibitor 16%, VDR inhibitor 1%, TrxR1 substrate 70%, Sfp PPTase inh 40µM*, TrxR1 inh -35% and GCN5L2 inh -8%.
Screening COc1ccc2ccc3c(c2c1)N=CC1(O3)N(C)c2ccccc2C1(C)C (stereo not drawn) returned GLS inhibitor 10%, VDR inhibitor 50µM*, TrxR1 substrate -21%, Sfp PPTase inh -4%, TrxR1 inh -4% and GCN5L2 inh -29%.
For CCOC(=O)c1ccc(N=Cc2nc3ccccc3n2C)cc1 the results were GLS inhibitor 0%, VDR inhibitor 1%, TrxR1 substrate -3%, Sfp PPTase inh 10%, TrxR1 inh -1% and GCN5L2 inh 0%.
Screening CCc1nnc(NS(=O)(=O)c2ccc(NC(=S)NC(=O)/C=C/c3ccc([N+](=O)[O-])cc3)cc2)s1 returned GLS inhibitor 17%, VDR inhibitor 6%, TrxR1 substrate 2%, Sfp PPTase inh 7%, TrxR1 inh 6% and GCN5L2 inh inconclusive.
For COc1ccccc1N1CCN(CCn2c(=O)c3c(c4ccccc4n3C)n(C)c2=O)CC1 the results were VDR inhibitor 45µM*!, Sfp PPTase inh 15% and GCN5L2 inh 2%.
CCN(CC)CCn1c(NCc2ccccn2)nc2ccccc21 was read as GLS inhibitor 40%, VDR inhibitor 15%, TrxR1 substrate -4%, Sfp PPTase inh inconclusive, TrxR1 inh 4% and GCN5L2 inh 2%.
Screening CCc1ccc2c(c1)C(NC(C)=O)C(=O)N2CC (stereo not drawn) returned GLS inhibitor 7%, VDR inhibitor -2%, TrxR1 substrate 8%, Sfp PPTase inh 56µM*, TrxR1 inh 5% and GCN5L2 inh -5%.
`COc1ccc(C(=O)NC(=S)Nc2ccc(S(=O)(=O)Nc3cc(C)on3)cc2)cc1OC` gave GLS inhibitor -3%, VDR inhibitor -11%, TrxR1 substrate 9%, Sfp PPTase inh 15%, TrxR1 inh inconclusive and GCN5L2 inh -17%.
Screening Cc1ccc(S(=O)(=O)N2CCN(c3nc(CN4CCCC4)nc4sc(C)c(C)c34)CC2)cc1 returned GLS inhibitor 1%, VDR inhibitor -1%, TrxR1 substrate 1%, TrxR1 inh 3% and GCN5L2 inh 0%.
`O=C1CCCC(=O)N1c1ccc(F)cc1` gave GLS inhibitor 0%, VDR inhibitor -5%, TrxR1 substrate -1%, Sfp PPTase inh 12%, TrxR1 inh 6% and GCN5L2 inh 1%.
For COCCn1c(SCC(=O)NCCc2ccccc2)nnc1-c1ccco1 the results were GLS inhibitor 1%, VDR inhibitor 18%, TrxR1 substrate -1%, Sfp PPTase inh -22%, TrxR1 inh inconclusive and GCN5L2 inh -5%.
Screening COc1cccc(C(=O)CN2CCN(S(=O)(=O)c3cccc([N+](=O)[O-])c3)CC2)c1 returned GLS inhibitor 0%, VDR inhibitor -18%, TrxR1 substrate -1%, Sfp PPTase inh -30%, TrxR1 inh 8.9µM* and GCN5L2 inh 30%.
`CNC[C@H](CC1CCCCC1)NC[C@H](Cc1ccccc1)NCCC12CC3CC(CC(C3)C1)C2` gave GLS inhibitor 3%, VDR inhibitor -5%, TrxR1 substrate -9%, Sfp PPTase inh 45µM*, TrxR1 inh -21% and GCN5L2 inh -4%.
Screening O=C(NCc1ccccc1)C1(C(F)(F)F)C/C(=C/Cc2ccccc2)CCCO1 (stereo not drawn) returned VDR inhibitor -7%, TrxR1 substrate -8%, Sfp PPTase inh -10% and TrxR1 inh -11%.
N#CCSc1n[nH]c2nc3c(c(=O)n12)C1(CCCC1)Cc1ccccc1-3 was read as GLS inhibitor 3%, VDR inhibitor -9%, TrxR1 substrate 171%, Sfp PPTase inh 89µM*, TrxR1 inh 29% and GCN5L2 inh -14%.
`Cc1[nH]nc(Nc2ccc(Br)cc2)c1[N+](=O)[O-]` gave GLS inhibitor 3%, VDR inhibitor -35%, TrxR1 substrate 2%, Sfp PPTase inh 3%, TrxR1 inh 40% and GCN5L2 inh 0%.
O=C(NCc1ccc(F)cc1)C1CCN(S(=O)(=O)N2CCCC2)CC1 was read as GLS inhibitor -2%, VDR inhibitor inconclusive, TrxR1 substrate 0%, Sfp PPTase inh 13%, TrxR1 inh 17% and GCN5L2 inh -10%.
For Cc1ccc2c(c1)c(=O)c1c3n2CCN(C(=O)CCl)C3CC1 (stereo not drawn) the results were GLS inhibitor -23%, VDR inhibitor inconclusive, TrxR1 substrate 14%[57.1 µM], Sfp PPTase inh 79µM*, TrxR1 inh 14µM* and GCN5L2 inh -10%.
`O=C1C=CC(=O)N1Cc1cccnc1` gave GLS inhibitor -8%, VDR inhibitor 0%, TrxR1 substrate 4% and TrxR1 inh 79µM*.
Screening CC(=O)C(=Cc1cccc(C#N)c1)C(=O)c1ccccc1 returned GLS inhibitor 11µM*.
